TcdB inh: inhibitors of Clostridioides difficile toxin B glycohydrolase. actives 0.24% (n = 350,000). AID 652162. TcdB glycohydrolase enzymatic assay, plate reader. inhibition, % at 9.99 µM; in the data active = inhibition above about 10%
Y pestis TopoI: Y. pestis Topo-I inhibition via cleavage products; Y. pestis Topo-I cleavage product accumulation, plate reader; activity, % at 10 µM; actives 0.064% (n = 360,000); AID 504884; in the data active = activity above about 50%, passing the limit was not always enough
PfHsp40 yeast: compounds rescuing yeast from Plasmodium falciparum HSP40 toxicity | growth rescue, % at 12.5 µM | S. cerevisiae expressing PfHsp40, growth rescue, ATP luminescence | actives 0.68% (n = 340,000) | AID 504582; in the data active = growth rescue above about 28%, passing the limit was not always enough;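 note: yeast W303a lacking pdr1 and pdr3 grown in galactose medium; growth measured after three days at 30 °C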
PrP 5UTR inh: inhibition of PrP 5' UTR reporter expression | cell-based PrP 5' UTR mRNA reporter, plate reader | inhibition, % (no concentration beside the values) | actives 0.35% (n = 340,000); in the data active = inhibition above about 52%; note: 0 = median of the neutral control wells
FadD28 binding: blocks FadD28 binding to the bisubstrate probe | actives 0.22% (n = 360,000) | fluorescence polarization | inhibition, % at 12.5 µM; in the data active = inhibition above about 8.5%, passing the limit was not always enough
Mtb BioA inh: inhibitors of Mycobacterium tuberculosis BioA enzyme | purified M. tuberculosis BioA enzyme, plate reader | inhibition, % at 9.99 µM | actives 0.096% (n = 360,000) | AID 602481; in the data active = inhibition above about 40%
Starred values were filed as active, the others as inactive; x = not tested or not shown; ! = a repeat was not active. Compounds with a hit are over-represented: about 1.2% of the library has one in this group of screens.

SMILES	TcdB inh	Y pestis TopoI	PfHsp40 yeast	PrP 5UTR inh	FadD28 binding	Mtb BioA inh
Cc1cc(O)c2c(c1O)C(=O)[C@]13C(=C2O)C(=O)[C@@H]2[C@@H](O)[C@H]1[C@@H]1[C@H](O)[C@H]3C(=O)C3=C(O)c4c(O)cc(C)c(O)c4C(=O)[C@]312	x	-16	71*	22	1	0
CCc1ccc(NC(=O)c2cc(C)on2)cc1	11*	3	0	-89	1	2
CCOc1ccc2ccccc2c1/C=N/NC(=O)c1cc(C)[nH]n1	7	-5	0	4	-6	0
CC(=C/c1ccc(C(C)C)cc1)/C=N/NC(=O)CSc1ccccn1	0	61*	13	-58	0	x
COc1ccc(C(=O)Nc2c(-c3cccs3)c(=O)c3ccccc3n2C)cc1	11*	6	0	-10	0	x
CCc1oc2ccccc2c1C(=O)c1cc(Br)c(O)c(Br)c1	-3	-2	259*!	-11	-5	4
COCC(=O)N[C@H]1CC[C@H](CC(=O)NCc2ccccc2OC)O[C@@H]1CO	0	x	x	x	x	-4
Cc1ccc(S(=O)(=O)N(C)C[C@@H]2Oc3ncc(Br)cc3C(=O)N([C@@H](C)CO)C[C@H]2C)cc1	-3	x	x	x	x	-2
CN(C)CCNC(=O)c1cc2c(s1)-c1ccc(Cl)cc1SC2	12*	-30	5	17	-28	0
COc1ccc(Br)cc1C(=O)NCc1cccnc1	x	4	34*	-8	-2	1
COc1cccc(S(=O)(=O)Nc2ccc3c(c2)[C@@H]2C[C@H](CC(=O)NCc4cccc(F)c4)O[C@@H](CO)[C@@H]2O3)c1	-1	x	x	x	x	2
ON=C1c2ccccc2-c2ccccc21	-2	-7	8	4	-1	0
N#CCCn1cc(C(=O)Nc2ccccc2Cl)c(-c2ccc(F)cc2)n1	0	2	47*	-10	-3	-1
COc1ccc2c3c([nH]c2c1)[C@@H](CO)N(C(=O)NC(C)C)CC31CN(Cc2ccccc2)C1	3	x	x	x	x	x
C[C@@H]1CN([C@@H](C)CO)C(=O)c2ccccc2-c2ccccc2CO[C@@H]1CN(C)C(=O)Nc1ccccc1C(F)(F)F	x	x	x	x	x	0
C[C@@H]1CN([C@@H](C)CO)C(=O)c2cc(NS(=O)(=O)c3ccc(F)cc3)ccc2O[C@@H](C)CCCCO[C@@H]1CN(C)C(=O)c1ccccc1	0	x	x	x	x	-1
CCOC(=O)C(C)Oc1cccc2c(=O)n(CC(=O)Nc3ccc(OC)cc3)ccc12 (stereo not given)	0	20	x	x	-3	1
O=C(NCc1cccc(Cl)c1)c1ccc(-c2csnn2)cc1	-1	-5	0	-24	-1	2
CC(=O)N1[C@@H]2c3ccc(-c4ccccc4)c(=O)n3C[C@H]1[C@H](CO)[C@H]2C(=O)NC1Cc2ccccc2C1	x	x	x	x	x	0
Cc1[nH]ccc2c1[nH]c1cc(=O)ccc12	10*	-12	0	2	0	-1
Cc1cccc(C2CC(c3ccccc3)Nc3nc(N)nn32)c1 (stereo not given)	3	11	48*	-23	0	0
O=C(O)/C=C/c1ccc([N+](=O)[O-])o1	-1	8	0	-27	0	x
C[C@H]1CN([C@@H](C)CO)C(=O)CCCn2cc(nn2)CO[C@H]1CN(C)C(=O)Nc1ccccc1F	0	x	x	x	x	-1
CC(Sc1ncnc2ccccc12)C(=O)Nc1ccc2c(c1)OCO2 (stereo not given)	x	12	42*	-22	3	0
O=C(C[C@@H]1CC[C@@H]2[C@H](COC[C@H](O)CN2S(=O)(=O)c2ccc(F)cc2)O1)NCc1ccncn1	0	x	x	x	x	-2
SMILES	TcdB inh	Y pestis TopoI	PfHsp40 yeast	PrP 5UTR inh	FadD28 binding	Mtb BioA inh
COc1cccc(/C=N/Nc2ncnc3scc(-c4ccccc4)c23)c1O	x	67*	422*	50	0	x
CCNC(=O)C[C@H]1CC[C@@H]2[C@H](COc3ccc(NC(=O)Nc4cccc(F)c4)cc3C(=O)N2C)O1	1	x	x	x	x	35
CCCC(C)Sc1nc2c([nH]1)c(=S)n(C)c(=O)n2C (stereo not given)	-3	13	38*	-5	0	-1
COCc1cc(C)nc(SCc2ccc(Br)cc2)c1C#N	-1	50*	1	-17	-2	-1
Cc1ccc(C(O)(C(=O)NNc2ccc3ccccc3n2)c2ccc(C)cc2)cc1	x	-9	75*!	-23	-3	-1
O=C(O)CCn1nnc(-c2cccs2)n1	x	5	-2	-23	1	-1
CN(C)/C=C/C(=O)c1ccc([N+](=O)[O-])c(CS(=O)(=O)c2ccc(Cl)cc2)c1	-1	0	-2	-20	18*	1
CCCNC(=O)Nc1ccc2c(c1)C(=O)N(C)[C@@H]1CC[C@H](CC(=O)NC3CCC3)O[C@H]1CO2	19*	x	x	x	x	-1
COc1cc(C2C(C#N)=C(N)OC3=C2C(=O)CCC3)c([N+](=O)[O-])cc1OC (stereo not given)	x	2	1	-13	21*	x
Cc1[nH]n(-c2ccccc2)c(=O)c1/C=N/Nc1nncc(-c2ccccc2)n1	1	-4	262*	41	-1	5
CN(C)c1ccc(C(=O)OCC#CCSc2nnc(-c3cccc4ccccc34)o2)cc1	14*	-9	0	-22	-1	-1
Cc1cccc(C(=O)CC(=O)c2cc(Cl)ccc2O)c1	x	-8	82*	-13	-5	2
Cc1cc(O)c(CN(C)C)c2c1C(=O)/C(=C/c1ccco1)O2	0	-6	1	0	-4	x
COc1ccccc1-c1cn(CC[C@@H]2CC[C@H](NC(=O)C3CCCC3)[C@@H](CO)O2)nn1	-6	x	x	x	x	x
O=[N+]([O-])c1ccc(C=NNc2ccccc2)cc1	0	-14	30*	-12	-1	0
COc1ccccc1N1CCN(C(=O)c2cc3n(n2)C(C(F)(F)F)CC(c2ccco2)N3)CC1 (stereo not given)	x	31	0	-8	-4	-1
CCCS(=O)(=O)N1CCC(C(=O)NC2CCCC(C)C2C)CC1 (stereo not given)	x	-4	-1	1	0	-1
COc1ccc2c3c(n(C)c2c1)[C@H](CO)N(S(=O)(=O)c1cn(C)cn1)CC31CCN(C)CC1	0	x	x	x	x	x
COc1ccccc1NC(=O)Cn1cnc2c(oc3nc4c(cc32)CCCC4)c1=O	0	24	0	-22	25*	0
O=[N+]([O-])c1ccccc1NS(=O)(=O)c1ccccc1	1	10	x	x	-2	1
Cc1ccc(C)c(CN2C(=O)COc3ccccc32)c1	0	-11	0	-23	-3	6
COc1ccc(C)cc1NC(=O)CSc1nnc(COc2ccc(Cl)cc2)n1Cc1ccco1	x	3	48*	-28	-2	x
Cc1ccc(C2(c3ccc(C)cc3)CC2C(=O)Nc2ccc([N+](=O)[O-])cc2O)cc1 (stereo not given)	x	-35	273*	-22	-7	-1

Bioassay records: PubChem, Broad Institute
